In the library only some 11% were active in any assay of this set; here they are far more common.
AMA1 RON2 block: AMA1-RON2 (P. falciparum) interaction inhibition | AlphaScreen AMA1-biotinylated RON2 peptide binding | Potency, µM (top dose mostly 58.2 µM), without a hit: top-dose activity change, negative = inhibition, hits mostly inhibitors | 0.2% of 360,000 active | AID 720542;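 also: potency is read from the fitted curve at half-maximal effect; 0% = vehicle wells and -100% = peptide control; nearly all actives have a fitted effect of over 45% in size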
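AMA1 (3D7) with his tag at 25 nM final met compounds first, then biotinylated RON2 peptide at 25 nM; detection used donor plus acceptor beads, 10 µg/mL apiece, read by AlphaScreen after 30 min at room temperature.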
NS1 function inh: influenza NS1 inhibition. Potency, µM (doses to about 46.1 µM), for inactives: at the highest dose activity, positive = more growth. 0.4% of 270,000 active. AID 2326; calls by dose curve; also: potency is read from the fitted curve at half-maximal effect; actives are rising curves; nearly all actives have a fitted effect of over 50% in size
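Compounds were scored for reversing the slow growth caused by influenza A NS1 in S. cerevisiae, measured by optical density at 600 nm. Assay medium contained 2% galactose at pH 6.0; NS1-free yeast of the same strain were the positive control.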
Pf growth 96h: P. falciparum growth inhibition at 96 hours | Potency, µM (top dose mostly 28.7 µM), inactives show at the highest dose activity change, negative = inhibition, actives largely listed as inhibitors | P. falciparum luciferase reporter growth, 96 h | AID 504834 | 6.9% of 320,000 active; also: potency is read from the fitted curve at half-maximal effect; % is scaled to controls: 0 for no effect and ±100 for the full control effect
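Two parasite generations (96 h, 37 C, 5% CO2) of compound exposure in infected erythrocytes (0.05% parasitemia, 2% hematocrit). Luciferase-reporter P. falciparum; decreased luminescence indicates inhibited growth, aimed at apicoplast-acting delayed death.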
Pf growth 48h: inhibits P. falciparum growth in the first generation, 48 h. P. falciparum luciferase growth in erythrocytes, 48 h. 5.9% of 310,000 active. Potency, µM (highest dose often 28.7 µM), inactives show at the top dose activity change, negative = inhibition, actives largely listed as inhibitors; also: potency is read from the fitted curve at half-maximal effect; % is scaled to controls: 0 for no effect and ±100 for the full control effect
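Read-out is firefly luciferase luminescence from an integrated reporter in P. falciparum, so falling signal marks reduced parasite growth. Infected erythrocytes were at 2% hematocrit and 0.1% parasitemia (final) in Albumax-supplemented RPMI 1640.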
Sm TGR block: inhibitors of Schistosoma mansoni thioredoxin glutathione reductase; Q962Y6; purified TGR, DTNB reduction, TNB absorbance 405 nm; Potency, µM (titrated, usually from 114 µM), for the others: at the top dose activity change, negative = inhibition, most hits filed as inhibitors; 3% of 360,000 active; also: potency is read from the fitted curve at half-maximal effect; % is scaled to controls: 0 for no effect and ±100 for the full control effect; nearly all actives have a fitted effect of over 60% in size
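First, TGR (20 nM dispensed) and NADPH were mixed with compound. Second, a 15 min room-temperature incubation followed. Third, further NADPH and then DTNB were added to start the reaction. Finally, TNB absorbance was monitored kinetically.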
Flu NS1 inh: influenza NS1 function inhibition validation | shares compounds with NS1 function inh | influenza NS1 function cell assay, 15-point titration | activity change, negative = inhibition, % at 32.9 µM | 1,400 tested, under 10 active | AID 492980; calls by dose curve; also: 0% is about no effect
Flu PR8 replic: reduces influenza A/PR/8/34 replication in MDCK cells | virus titer (log TCID50), log10 TCID50 at 5 µM | shares compounds with NS1 function inh | 30% of 95 active | MDCK infected influenza A/PR/8/34, virus titer TCID50; stronger effect = lower value; call rule not given here
* = called active by the depositor; u = inconclusive; x = no result shown; [ ] = dose if it differs, or a comment. Unless noted, calls follow the shape of the dose curve; as a rule, active = well fitted curve in the direction sought with a large enough effect; inconclusive = small, poorly fitted or top-dose-only effect, or another doubt; inactive = no such curve, though single readings can be large; an effect the other way counts as inactive or inconclusive.

SMILES	AMA1 RON2 block	NS1 function inh	Pf growth 96h	Pf growth 48h	Sm TGR block	Flu NS1 inh	others
Cc1ccc(NC(=S)/N=C(\N)Nc2nc(C)c3ccccc3n2)cc1C	6.5%[2.32 µM]	11.2µM*	2.33µM*	11.7µM*	6.5%	-24.3
CCc1ccc(CNC(=O)c2cc3n(n2)CCCN(Cc2ccccc2)C3=O)cc1	x	x	x	x	-0.5%	x
Cc1ccc(-c2noc(-c3cccnc3NCc3ccc(Cl)cc3)n2)cc1	x	x	x	x	-0.3%	x
CCOC(=O)c1ccc(NC(=O)Nc2ncccc2C)cc1	11.5%	7.2%	-0.7%	35.5%	12.2%	x
COC(=O)C1=C(C)NC(=S)NC1c1ccc(OCC(=O)N2CCCCC2)c(OC)c1 (stereo not given)	12.4%	5.1%	11.6%	u	-9.3%	x
COC(=O)C1=C(C)NC2=C(C(=O)CCC2)C1c1cn(Cc2ccc(Cl)cc2Cl)nc1-c1ccccc1 (stereo not given)	-29.7%	12.6µM*	1.85µM*	2.62µM*	-14.9%	12.9
N#CCSc1nnc(COc2cccc3ccccc23)n1-c1ccccc1	-12.0%	9.2%	24.9%	u	-26.9%	x
CCOc1ccc(NC(=O)c2cccnc2C(=O)O)cc1	12.7%	4.47µM*	4.3%	51.3%	6.5%	1.7
Cc1cc(C)nc(OC(C(=O)O)C(OCCC(C)C)(c2ccccc2)c2ccccc2)n1 (stereo not given)	-1.4%	2.51µM*	-49.5%	13.3%	-3.8%	20.2
Cc1nn(-c2ccccc2)c2c1C(c1ccc([N+](=O)[O-])cc1)N1C(=N2)C(=O)Nc2ccccc21 (stereo not given)	-1.9%[2.32 µM]	10µM*	5.86µM*	u	-4.4%	6.8
Cc1ccc(C(=O)Nc2ccccc2C(=O)NCc2ccco2)cc1S(=O)(=O)N1CCCCC1	-22.4%	10µM*	47.2%	6.57µM*	-24.7%	-10.8
COc1ccc2nc(SCC(=O)Nc3ccccc3)[nH]c2c1	-8.7%	u	-73.1%	13.7%	3.1%	-16.5
COc1ccccc1C(=O)NCC(=O)NC(C)c1ccc(-n2ccnc2)cc1 (stereo not given)	-3.6%	-1.4%	u	-18.3%	-4.2%	x
CCc1ccc(CN2CCc3nc(N4CCN(c5ccccc5F)CC4)ncc3C2)cc1	x	x	x	x	6.1%	x
CCN(CC)C(=O)c1sc2c(c1C)c(=O)n(-c1ccc(Cl)c(Cl)c1)c(=O)n2CC(=O)Nc1cccc(OC)c1	x	x	x	x	-1.1%	x
N#CC1=C(N)OC2=C(CC/C2=C\c2ccccc2)C1c1ccccc1 (stereo not given)	16.6%	0.891µM*	104.2%	u	11.2µM*	u
CCOc1ccc(NC(=O)CN(C)C(=O)CSCc2ccc(C)cc2)cc1OCC	-15.6%	x	u	u	-19.1%	x
Clc1ncnc2scc(-c3ccccc3)c12	2.9%	6.4%	u	u	1.3%	x
COCCC(=O)N1CCC(Oc2ccc(C(=O)NCc3ncc(C)[nH]3)cc2)CC1	-13.0%	8.1%	u	1.7%	-6.6%	x
CCOC(=O)C1CCCN(c2c(Nc3ccc(OCC)cc3)c(=O)c2=O)C1 (stereo not given)	-4.7%	3.7%	0.0%	x	-9.2%	x
NC(=O)C(c1ccccc1)c1ccc(C(=O)c2ccccc2)cc1 (stereo not given)	0.3%	-0.1%	56.4%	16.9%	-19.4%	x
Cc1c(C(=O)OCC(=O)N2CC(C)OC(C)C2)oc2ccc(Br)cc12 (stereo not given)	4.0%	0.447µM*	-0.8%	-7.6%	3.8%	u
O=[N+]([O-])C(=C1NCCN1)C(Cl)=C(Cl)Cl	42.5%	6.5%	34.8%	24.0%	-15.9%	x
CC(C)(CN1CCc2ccccc2C1)NS(=O)(=O)c1ccc(Cl)cc1	-6.2%	-1.9%	16.5%	-12.8%	4.0%	x
CC(=O)NC(=S)Nc1cc(C(F)(F)F)ccc1N1CCOCC1	1.0%	-1.2%	-24.6%	-17.6%	-26.7%	x
SMILES	AMA1 RON2 block	NS1 function inh	Pf growth 96h	Pf growth 48h	Sm TGR block	Flu NS1 inh	others
CCc1cc2c(=O)n(Cc3ccco3)c(SCC(=O)N3CCCc4ccccc43)nc2s1	-18.1%	7.08µM*	13.7%	9.28µM*	25.1µM*	4.6
O=C(OCn1nnc2ccccc2c1=O)c1ccc2ccccc2n1	21.8%	15.8µM*	-20.1%	4.9%	-1.6%	-17.3
Cc1cc(C(=O)CN(Cc2ccc(F)cc2)S(=O)(=O)c2ccc3c(c2)OCCO3)c(C)n1C	-23.8%	11.2µM*	-5.6%	20.0%	10.8%	-16.3
COC(=O)c1cc(C(=O)OC)cc(N2C(=O)CC(NNC(=O)c3ccccc3Br)C2=O)c1 (stereo not given)	17.9%	18.7%	100.4%	u	u	x
CCc1ccc(-n2c(SCC(=O)Nc3cccc(S(=O)(=O)NC4=NCCCCC4)c3)nc3ccccc3c2=O)cc1	21.3%	u	u	u	0.2%	x
CC(C)(C)c1nc(N2CCN(C(=O)c3ccco3)CC2)c2nnn(Cc3ccccc3Cl)c2n1	u	12.6µM*	x	1.65µM*	-22.4%	u
CC(=O)NC(=S)Nc1ccc(NC(=S)NC(=O)c2cccs2)cc1	0.0%	-1.4%	45.6%	u	-26.1%	x
Cc1ccc(SCC(=O)Nc2ccc3c(c2)C(=O)N(C)C3=O)cc1	-1.8%	2.51µM*	72.2%	40.0%	-11.4%	13.0
Cc1cccc(C)c1NC(=O)CCS(=O)(=O)c1cccc2nonc12	-9.5%	u	16.3%	0.0%	-0.8%	5.0
COc1ccc(NC(=O)c2ccco2)cc1NC(=O)c1cc(OC)c(OC)c(OC)c1	x	x	x	x	3.9%	x
Cc1onc(-c2ccccc2Cl)c1C(=O)N(Cc1nc(-c2ccccc2)no1)C1CCCCC1	-7.4%	10µM*	u	x	7.1%	-22.9
CCCN1CCN(C(=O)c2ccc(-c3ccc([N+](=O)[O-])cc3)o2)CC1	-5.8%	x	2.0%	u	u	x

Screening results deposited in PubChem BioAssay by National Center for Advancing Translational Sciences (NCATS).
